About 3,700 (7%) of roughly 53,000 sequences were called active. Many of the other results were omitted from the sample, so actives are more common in it than they were. Values without a mark were called inactive.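 The calls were made as follows: active = gene knockdowns whose robust z-score for IL-1 alpha signal is at least 2 or at most -2, so actives lie on both sides; inactive = the rest.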

This test in a line: Components of the Cytosolic LPS Sensing Pathway: Gene Identification via Genome-wide siRNA Screen. The settings on record: RAW264.7 macrophages, IL-1a HTRF, actives lie on both sides, screened at 100 nM (by protocol), cells primed 5 h with Pam3CSK4 first. An excerpt: Non-canonical inflammasome activation by cytosolic LPS is a critical component of the host response to Gram-negative bacterial infection, however we lack a comprehensive understanding of the cellular processes that control this pathway. Here we describe a genome-wide siRNA screen to identify genes regulating the mouse macrophage IL-1 alpha response to cytosolic LPS.
RAW264.7 cells were maintained in complete DMEM media, comprising DMEM with 4.5 g/L glucose, 10% FBS (Gemini Bio-Products, West Sacramento, CA), 2 mM Glutamine (Lonza) and 20 mM HEPES (Lonza), hereafter complete DMEM.
The RNAi screen was conducted in 384-well format using the Ambion Silencer Mouse Genome siRNA Library (#4391425), which consists of three unique, nonoverlapping, nonpooled siRNAs for each of 17,000 gene targets. siRNA reagents ([…]) were stamped into 384-well white flat-bottom microplates (Corning, 3570) using a Velocity11 VPrep liquid handling system (Agilent) integrated into a BioCel robotic platform (Agilent) in columns 1-22, leaving columns 23-24 empty for negative (Ambion, Negative control #1) and positive (mouse Casp4) controls, respectively. The median value of each plate's negative control column was used to normalize sample wells, and the positive control was used to assess transfection efficiency and assay performance.
Lipofectamine RNAiMAX Transfection Reagent ([…]; Invitrogen) was added in […] serum-free, antibiotic-free media to plate wells using a Thermo Scientific Matrix WellMate and Microplate Stacker. Plates were incubated for 45 min at room temperature to allow for the sufficient formation of siRNA-lipid complexes. Cells were seeded at a density of 1x10^4 cells per well in 20 microL media containing 20% (vol/vol) FBS without antibiotics. The final concentration of siRNA in each well was 100 nM. Cells were cultured for 48h at 37 degrees C in 5% CO2 before addition of […] of TLR ligand Pam3CSK4 for 5 hours. The medium was then removed, replaced with […] growth media and cell were transfected with […] of LipidA and TransIT-TKO (Mirus) for 24 hour. At the end of the LipidA treatment, […] of supernatant was transferred to a 384 Greiner Bio-one non-binding low volume plate and […] of IL-1a HTRF reagent (Cisbio, 62MIL1APEH) was added and incubated at room temperature overnight. The plates were read on an EnVision plate reader (PerkinElmer). Cell viability was measured by adding 20ul Cell Titer Glo to the original plate and running a luminescence read on the EnVision. The quantified IL-1a signal for each siRNA gene-targeted well was divided by the median of the negative control wells and multiplied by 100 to achieve a negative control normalized value for each well/siRNA. This normalized value was then used to generate a robust z-score by first taking the log of each value and then by subtracting the median and dividing by the […].
In general terms: In TR-FRET formats the signal depends on donor and acceptor labels being close together.
With GGGUUUCACCCAAAGCCUUTT against Zfp354c, the z-score was -1.41. The result for GGACAGUGAAGAGGAUUCCTT against Anapc15 reads -0.988. The value for GCCCGUUCCACUUUUGGAGTT against Nedd1 was 2.2 (active). As to GGUACAAGGUCAUCAUGAGTT against Olfr1341, the z-score is -2.85 (active).

Take CCUCAUUUCCAAACUCAAATT against Fbxw13: the z-score is -0.491. Consider GCUGUUGAUUGUAAGCAAUTT against Mtap, for which the z-score is 0.0958. As for CCUAUGCAUCAGACCUUUGTT against Nedd9, the z-score is 2.7 (active).

“GGGUAUGACCGGUAUUACATT against Atp5j2”: the z-score was 0.213. The result for GGACCUGCCAAAAGUUGUGTT against Uqcrc1 reads -1.16. The result for GGAGUUGAUUGAGGUAAAGTT against Mettl3 reads -1.83. The result for GGUCUCUGGUAAGAAGAGCTT against Zfp276 reads 2.95 (active). Take GGGACAAAACCUUGAUGGUTT against Vmn1r200: the z-score is -0.254. GGAAGAUGCCUUUUCCAAGTT against Syt1: the z-score was 0.752. The result for GCAGAAAGAAACGUAAAUGTT against Dhx57 reads 0.464. With GGACAACCAGCUCAUUGUGTT against Cd82, the z-score is -1.09. The value for GCAAUGUGACCAAGACAAUTT against Prelid1 was 0.739. Take GGAACAGGCCGAGUUAGUATT against Olfr414: the z-score is 1.45. The value for CCACAACUAUGAGUCUAUUTT against Ech1 was 2.05 (active); that for GGCGCACAAUCAAGAUCUUTT against Col4a4 was 0.385; that for GGAAGCAGCAAAGAAGUUGTT against Olfr1109 was 0.918. In the case of GGACUGCUGGGAGAACUUUTT against Zcchc3, the z-score was 0.76. Regarding CCUCUUCGGGAAAAUUCUATT against Dao, the z-score is -0.083. The value for GGAAGCAUGUGAGAGAAAATT against C130026I21Rik was -1.03. The result for GGCCUUAAAGAAACACAAGTT against Hnrnph2 reads 2.3 (active). On to GGCUAUGCAUCUCCUGUCATT against Gata4, for which the z-score is -0.935. The result for GGGACUUAAGUGAAGUUCATT against Ogfod2 reads 0.232; that for GGAUACUUUAUGGUAUUUCTT against 9130023H24Rik, 1.45.

In the case of GGCUGUCAUGCAUUAUAUGTT against Tfeb, the z-score is -0.535.

As for GGUCAAUGCUGUUUUUGUUTT against Mxi1, the z-score is 2.41 (active). Regarding GCCUCUUAGUAGAGACAGUTT against Naa80, the z-score is -0.725. The value for GGGAACUCAAAGAAGAGAGTT against Lysmd2 was 0.515. With GGUGGUUUUGUUUCUUUUUTT against Tab3, the z-score is 0.643. As to GGAAAUUCAAAAAGUGUGUTT against Aplf, the z-score is -2.25 (active). Consider GGGAGAGCUGGCUAAAUGATT against Sptbn4, for which the z-score is -0.956. With GGUGACUUUUUGGUACAGATT against Mthfr, the z-score is 0.558. The value for GGCAAUCAGCAUACCAACUTT against Thbs2 was -1.87; that for “CGAAAGCAUUGCCUACUUUTT against Anks3” was 0.843; that for GGAUUCUAGGAGAGAAUCATT against Cplx3 was 0.897. The value for GGACAAGUUCUGUUGGUAUTT against Zfp275 was 0.121. The result for GCCUCUUAAUGCUUUUGUATT against Sfxn1 reads -0.272; that for GGCUCUCUUCGGGAAUACUTT against Tmem234, 1.22; that for GGCUAAAGACCAGUAUUUGTT against Cdh7, 2.47 (active). With CCGGAAAUUUUCUUUGCCCTT against Sec23ip, the z-score was -1.12. For the sequence GGUUGUGAGUCAGUCUAGUTT against Tia1, the z-score is -1.55. The result for CGGCUCAUCCGAUAUAUCCTT against Hcn2 reads -1.39; that for CGGGCAAUGUCAGAUUGUGTT against Vmn1r75, 1.41; that for GGUGACCAGCAAGUCAUGCTT against Chrdl1, -0.663. In the case of GGACAGUGGAAGGAAUCCATT against 2310033P09Rik, the z-score was -2.91 (active).

As for GGAAUGCUAUCAGAGAAGATT against Zmym5, the z-score is -0.0365.

For the sequence CGCAAGAUCCUCAAACGAGTT against Proc, the z-score is -0.358.

With GGCUCCAAAUCAAACUCUATT against Eif4e3, the z-score is 2.19 (active).

In the case of GGACUGAACCGUUUUAAAGTT against Fmo3, the z-score was -0.317.

Consider GGACUAUUUCCUUUGUGGGTT against Olfr31, for which the z-score is -1.59. With GGACUUACCUUUAACCAACTT against Slc30a4, the z-score is 0.42. In the case of GGUUCAAGAGGAGACUACUTT against BC005624, the z-score is -0.127. With CCCGAGACCAUUAAUGAUUTT against Snx3, the z-score was -0.306. In the case of GCAUACAGCUCAACAGUCATT against Padi2, the z-score is -0.51.

Regarding GCAUAGUCUUGUUAACCAGTT against Poldip3, the z-score was -0.689. As to CCACACGUUCCAUUUCUCGTT against Hilpda, the z-score was -2.65 (active). On to GGCAUCUAGGAGAACCUCATT against Insig2, for which the z-score is -1.01. The result for CAUCGUGUGAAACUGGAGATT against Carmil3 reads 0.608; that for GGAGAUGAUUUUGAACUUCTT against Retreg3, 2.73 (active).

As for GGUGCAUGAAGAGUUAAAATT against Jade1, the z-score was 1.5. The value for GGGUGAUUUCUACCUUCAATT against D630003M21Rik was -0.496; that for GGAGGAGAGAACAAAAUGUTT against Itgb1bp2 was 0.839; that for GGAUCUAAGCCUGUUGUGATT against Zfp647 was -0.82. The result for GGAAAGAGGAAGAUAAAGUTT against 2310002L09Rik reads -1.17; that for GAUCUCAAACAUUCUAUGCTT against Lce1c, -1.14. As to GGCAUCUCUUUGCUUGAAUTT against Lalba, the z-score is -0.86.

On to CCCACUCUUUGUGUACUGATT against Olfr262, for which the z-score was -2.1 (active).

GGCUUUGAGAGUUUGUCACTT against 2410004B18Rik: the z-score is -1.62. The result for GGGUUUGGACUGAUAUACUTT against Vrk2 reads -0.465. The value for GGUGAGCACUAAAUGCAGATT against Cldn16 was 0.892; that for CGCAGGACUAUAAACUGAATT against Ptdss2 was 0.954; that for GCUUUAGUACAGGCCUCUATT against Tent4a was 0.444. The value for GGACUCCUCAUGCUGAAGATT against Cdh13 was 1.97; that for GGAUAUACAAGCACAAACUTT against Gjc3 was 0.432. For the sequence GGAACAAGAAGACUGUGAATT against Pcnt, the z-score is -0.519.

Take UACUUGUAGCCAUGGCUCUTT against Olfr685: the z-score was 0.334. As to GGACAUCUACACCAUUUGGTT against Mplkip, the z-score was -2.11 (active). GGGCCAAGUUCCGAAAGAATT against Dmbx1: the z-score was -0.443. In the case of CGAACUUCCAAAAAGUUCATT against A430005L14Rik, the z-score was -0.498. The value for GGAAGAGCUGCUGAAUUCATT against Mthfd2 was 0.052; that for GGCAAACUCGGGUAUACACTT against Mybpc1 was 0.394. Consider GGAAAGAAGAAAUGAGAAGTT against Gm9871, for which the z-score is -1.57.

As to GGAGAAUGAACAGACAGAGTT against Slc39a14, the z-score was -2.06 (active). The value for GCCUUAACCACAAUUAAAATT against Etfrf1 was -0.578; that for CCCUCUCCCUUCAAUGUGGTT against Cblif was -1.38. The value for GGUCUAGAGUUACCAUUCATT against Aqp9 was -0.954. The value for CGACAACAUUUUCCUGUCATT against Serpinc1 was -2.07 (active). For the sequence GGGAACUUUCCUCAAGUCUTT against Phactr3, the z-score is 0.107. The value for GCGUAUUUCCUUUCGGAGUTT against Exoc3 was 0.116; that for GGAACUUACACAUUUGUUCTT against Tnfsf13b was -1.11.

Consider GGAAAUAUCUCUGGUAAUATT against Reln, for which the z-score is -2.17 (active).

With GCCCUGUUUACACCUCUGATT against Sec23a, the z-score was -1.38. Take GGCCUCCAAUAAAGCUCAGTT against Ttc28: the z-score was -2.07 (active). The result for GGAGUUUCGCAUGAGCCUGTT against Shroom1 reads -0.0803; that for GCACAAGCGAUGGGUUAACTT against Fkbp1a, -0.708. Regarding GGCCUUGCUUUCAUAAAGUTT against Mrpl49, the z-score was 0.348.

Turning to GCAGCUUUUUGAGGUGUUATT against Slc9a7, the z-score was 3.07 (active). The result for GCCAGAAUCUGUUGUGAACTT against Gfpt1 reads 0.0747; that for GCUAUCCAGAUUGGUGUUATT against Tatdn1, 1.7.

On to “GGCACAUUAGUAGAACACATT against Sorcs2”, for which the z-score is -0.243. The value for GGAGAUCUCCUCAGCCACATT against Gemin4 was -2.14 (active). The result for CCGGAAACUUCCUACGUGUTT against Cbln1 reads -0.424. With GGAGGUCCAUGUCCUGCUUTT against Mesp2, the z-score was 0.336. Take GGCGAUUAUGGAAAAAUGUTT against Osbpl11: the z-score is -0.431. The value for CGGCAUUCAGAUUGUCUCUTT against Nup210 was -1.22.

(Values after PubChem BioAssay AID1508600 (Functional Genomics Laboratory (NCATS/FGL), 2020).)
